Screening results: PubChem, several laboratories
This is a sample that favours compounds with a hit; in the whole collection about 2.3% have one here.
Mcl1 Bid PPI – disrupts binding of human Mcl-1 to Bid peptide; Q07820; TR-FRET Mcl-1/Bid-Dy647 peptide binding, 1536-well; inhibition, % at 21.7 µM; 220,000 compounds, 0.97% hits; AID 1021;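 active = compounds that cut the binding signal by more than half at the single screening dose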;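 note: His-tagged Mcl-1 with europium anti-His antibody binding Bid BH3 peptide; 0% = Mcl-1 plus peptide wells and 100% = peptide-only wells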
Target sequence (Q07820 whole entry, looked up): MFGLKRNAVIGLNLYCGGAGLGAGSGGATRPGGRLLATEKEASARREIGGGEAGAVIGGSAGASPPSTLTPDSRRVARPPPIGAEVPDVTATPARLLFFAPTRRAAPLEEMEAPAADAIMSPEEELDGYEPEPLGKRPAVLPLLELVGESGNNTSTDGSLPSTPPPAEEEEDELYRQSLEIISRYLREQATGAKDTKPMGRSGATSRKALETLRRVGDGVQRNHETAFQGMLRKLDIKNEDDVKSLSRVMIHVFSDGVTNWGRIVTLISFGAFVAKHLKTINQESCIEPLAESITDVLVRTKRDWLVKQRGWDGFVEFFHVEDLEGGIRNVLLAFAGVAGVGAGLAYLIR
Mcl1-Noxa inh – Mcl-1/Noxa interaction inhibition | Q07820 | TR-FRET Mcl-1/Noxa peptide binding, 2 h | inhibition, % at 21.7 µM | 220,000 compounds, 1.5% hits;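 active = compounds that cut the protein-peptide binding signal by more than 50% relative to plate controls in a single-dose test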;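 note: His-tagged Mcl-1 with rhodamine Noxa BH3 peptide and terbium anti-His antibody; 0% = Mcl-1 plus Noxa peptide wells and 100% = peptide-only wells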
MCL1 BIM primary – inhibitors of human MCL1 binding to BIM-BH3 peptide; Q07820; GST-MCL1 / FITC-Bim-BH3 fluorescence polarization; AID 2057; 320,000 compounds, 0.68% hits; inhibition, % at 10.9 µM;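 active = inhibition above the mean inhibition of all tested compounds plus 3 SD, set per campaign, cut at about 40% in these data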;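 note: 0% = DMSO wells and 100% = unlabeled Bim-BH3 peptide control; higher means more loss of mP so more displacement of Bim peptide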
BCLXL inh – inhibitors of human Bcl-xL. Q07817. GST-Bcl-xL / FITC-Bim BH3 peptide fluorescence polarization. inhibition, % at 10.9 µM. 320,000 compounds, 0.7% hits. AID 2129;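 active = inhibition above the mean of all tested compounds plus 3 SD, cutoff set per campaign, cut at about 30% in these data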;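 note: 0% = DMSO wells and 100% = unlabeled Bim-BH3 peptide competitor; inhibitors lower millipolarization by displacing the labeled peptide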
Target sequence (Q07817 whole entry, looked up): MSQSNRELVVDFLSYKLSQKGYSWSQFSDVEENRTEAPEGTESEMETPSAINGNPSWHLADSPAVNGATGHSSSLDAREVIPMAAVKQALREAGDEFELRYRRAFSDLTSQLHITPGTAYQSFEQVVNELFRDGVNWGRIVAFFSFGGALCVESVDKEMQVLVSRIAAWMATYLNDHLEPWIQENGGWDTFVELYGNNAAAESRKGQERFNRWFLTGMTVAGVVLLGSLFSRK
GLD-1 RNA inh – GLD-1-TGE RNA interaction inhibition (C. elegans); purified GLD-1 + fluorescein TGE RNA, fluorescence polarization; inhibition, % at 5.96 µM; 320,000 compounds, 0.44% hits;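 active = percent inhibition above a per-plate cutoff, the plate mean of test compounds plus 3 SD, cut at about 30% in these data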;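 note: 0% = DMSO wells with GLD-1 and probe and 100% = wells lacking GLD-1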
Mcl-1 Bim block – inhibitors of Bim-Mcl-1 interaction, human; Q07820; Bead-based flow cytometry, Bim peptide-Mcl-1 binding; inhibition, % at 10 µM; 190,000 compounds, 0.1% hits; in the data active = inhibition above about 40%;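 note: 0% = no compound tracer wells and 100% = peptide blocker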
BCLXL inh confirm – counter-screen for MCL1 inhibitors: confirmation of human Bcl-xL inhibitors; inhibition, % at 10.9 µM; GST-Bcl-xL / FITC-Bim BH3 peptide FP binding; 1,700 compounds, 54% hits; shares compounds with MCL1 BIM primary;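 active = inhibition above a cutoff equal to the mean inhibition of all tested compounds plus 3 SD, cut at about 30% in these data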;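 note: 0% = DMSO wells and 100% = unlabeled Bim BH3 control peptide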
MCL1 inh confirm – MCL1-BIM-BH3 interaction inhibition, confirmation; shares compounds with MCL1 BIM primary; AID 2168; 1,700 compounds, 61% hits; GST-MCL1 / FITC-Bim-BH3 fluorescence polarization; inhibition, % at 10.9 µM;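 active = inhibition above the average of all tested compounds plus 3 SD, cut at about 40% in these data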;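 note: 0% = DMSO wells and 100% = unlabeled Bim-BH3 control peptide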
The depositor's hits bear a star; / = not tested or not shown; + = active, no number.

SMILES	Mcl1 Bid PPI	Mcl1-Noxa inh	MCL1 BIM primary	BCLXL inh	GLD-1 RNA inh	Mcl-1 Bim block	BCLXL inh confirm	MCL1 inh confirm
CC1(C)Cc2c(c(-c3ccco3)[nH]c(=O)c2C#N)CS1	-45	8	148*	110*	94*	-3	94*	125*
Cc1ccc(-c2c3c([nH]c(=S)c2C#N)CCCC3)o1	-26	74*	43*	27	1	2	25	20
Cn1c(COc2ccc(F)cc2)nnc1SCC(=O)NC1CC1	/	/	-5	3	-9	/	/	/
COC(=O)C(Nc1nccs1)(OC)C(F)(F)F (centres undefined)	-31	-13	68*	61*	7	-4	71*	106*
CC(C)c1[nH]nc2c1C1(CCN(Cc3ccccc3)CC1)C(C#N)=C(N)O2	-6	24	114*	104*	57*	-4	0	-12
O=C(NCc1ccc(Cl)cc1)C1CCCN(c2ncnc3c2nc2n3CCCCC2)C1 (centres undefined)	/	/	-2	0	4	/	/	/
CC(C)=CCc1cc(-c2oc3cc(O)cc(O)c3c(=O)c2O)ccc1O	/	/	1	3	4	/	/	/
COc1cccc2c1C(=O)c1c(O)c3c(c(O)c1C2=O)C[C@@](O)(C(=O)CO)C[C@@H]3O[C@H]1C[C@H](N)[C@@H](O)[C@H](C)O1	/	/	+	+	+	/	+	+
O=c1oc2ccccc2c(O)c1CN1CCCCC1	-8	-2	1	4	6	-3	/	/
CCOc1ccc(N=c2scc(-c3ccccc3)n2CCO)cc1	8	14	1	2	-2	-7	/	/
CCC1(c2ccccc2)NC(=O)N(CC(=O)Nc2ccc(OC)nc2)C1=O (centres undefined)	/	/	+	167*	124*	/	168*	+
O=C(CCN1C(=O)C2CC=C(Cl)CC2C1=O)N1CCCCC1 (centres undefined)	-30	-2	56*	54*	58*	-1	56*	66*
COc1ccc(C(=O)N/N=C/c2cc3ccccc3[nH]c2=S)cc1	-107	44	44*	17	11	27	7	28
COc1cc2c3nnc(-c4ccc(F)cc4)c-3cn(Cc3ccccc3)c2cc1OC	-25	-12	68*	82*	-2	1	64*	63*
Cc1n[nH]c(C)c1N1C(=O)c2cccc3c(N4CCCCCC4)ccc(c23)C1=O	-81	-76	+	+	+	2	184*	+
CCCCC1=CC2=C(c3ccco3)C(=O)C(C)(OC(=O)c3ccc(OC)cc3)C(=O)C2=CN1CCN1CCOCC1 (centres undefined)	-102	36	93*	72*	41*	/	14	16
C/C=C/C=C/C(=O)[C@@H]1[C@@H]([C@]2(C)OC(=O)C(C)=C2O)[C@H]2/C(=C(O)/C=C/C=C/C)C(=O)[C@]1(C)C(=O)C2(C)O (some centres undefined)	-93	26	18	6	0	/	/	/
COc1ccc(N2CCCC2)c(NC(=O)c2ccc([N+](=O)[O-])o2)c1	/	/	75*	76*	74*	/	14	4
CCC(C(=O)OCC(=O)Nc1cc(Cl)ccc1Cl)c1ccccc1 (centres undefined)	-18	-27	9	1	2	-3	/	/
Cc1cccc(N2CSC3=C(C#N)C(c4ccc(C)o4)CC(=O)N3C2)c1 (centres undefined)	71*	107*	54*	10	1	-11	5	35
Cc1ccc(C(=O)OCc2nc3ccsc3c(=O)[nH]2)o1	/	/	5	2	5	/	/	/
CC1CCCC(NC(=O)CN(C)CC(=O)Nc2cccc(F)c2)C1C (centres undefined)	/	/	-16	-6	1	/	/	/
Cn1c(O)c(C2=c3ccccc3=NC2=O)[nH]c1=S	-39	23	26	12	3	2	/	/
CN(CC(=O)NCC1CCCCC1)S(=O)(=O)c1ccc(Cl)cc1	/	/	7	8	0	/	/	/
COc1ccc2nc(-n3c(O)c(C4=c5ccccc5=NC4=O)[nH]c3=S)sc2c1	99*	92*	68*	15	2	-9	33*	92*
SMILES	Mcl1 Bid PPI	Mcl1-Noxa inh	MCL1 BIM primary	BCLXL inh	GLD-1 RNA inh	Mcl-1 Bim block	BCLXL inh confirm	MCL1 inh confirm
COCCNC(=O)c1cc2nc3c(c(C(F)(F)F)n2n1)CCc1ccccc1-3	-7	-1	49*	-3	1	0	4	8
Cc1cc2cc(CNC(=O)COc3ccccc3)ccc2n1C	-64	15	17	17	21	/	/	/
CCc1cccc(C)c1NC(=O)C1CN(S(=O)(=O)c2ccccc2)CCN1S(=O)(=O)c1ccccc1 (centres undefined)	-27	9	5	-1	1	-5	/	/
Cc1ccc(C)n1-c1ccccc1N	-30	11	87*	92*	99*	-5	-123	-194
CC(=O)N1c2ccc(Cl)cc2C2OCCC2C1c1ccco1 (centres undefined)	-46	6	-4	1	-1	/	/	/
O=C(CSc1nc2ccccc2s1)Nc1cc(S(=O)(=O)N2CCOCC2)ccc1O	32	105*	43*	16	3	13	23	49*
Cc1ccccc1Nc1nc(NCc2ccco2)c2ccccc2n1	-14	45	3	3	9	2	/	/
Cc1ccccc1NC(=O)Cc1nc(COC(=O)c2cccc([N+](=O)[O-])c2)cs1	/	/	4	4	4	/	/	/
Cc1ccc(-n2c(C)c(C)c3c(N)ncnc32)cc1	/	/	0	1	8	/	/	/
Cn1cc(CCC(=O)NCc2ccc(Cl)cc2)c2ccccc21	/	/	53*	1	-3	/	-1	-6
COc1ccc(N2C3=C(CC4=C2CCCC4=O)C(=O)CCC3)cc1	-24	26	77*	75*	7	2	32*	31
Cc1cc2sc3ccccc3c(=O)c2c(C)c1O	4	42	10	8	0	0	/	/
CN1C(=O)c2cccc3c(N(C)C)ccc(c23)C1=O	/	/	89*	75*	10	/	31*	33
CCCCN(C(=O)c1cc2ccccc2o1)c1c(N)n(CC(C)C)c(=O)[nH]c1=O	15	20	-1	2	6	0	/	/
N#Cc1c(NC(=O)CSc2nnc(-c3ccco3)n2-c2ccccc2)sc2c1CCC2	-29	45	-3	-2	-2	-1	/	/
CC(=O)c1ccc(N2CCN(C(=O)c3noc4c3CSc3ccccc3-4)CC2)cc1	/	/	23	24	4	/	/	/
COc1ccc(Nc2ncc(C(=O)O)c3ccccc23)cc1	-47	19	4	2	1	0	/	/
O=C(O)Cc1ccc(N=Nc2c(O)c(C(=O)O)cc3ccccc23)cc1	-2	23	43*	26	6	/	37*	70*
O=C(/C=C/c1ccc(Br)o1)OCc1nc2ccsc2c(=O)[nH]1	/	/	49*	27	12	/	37*	87*
CC(=O)c1ccc2noc(-c3ccc(F)cc3)c2c1	-37	-1	98*	98*	110*	0	82*	103*
CN1CCN(NC(=S)NC(C)(C)CC(C)(C)C)CC1	-40	-17	6	2	11	0	/	/
